Compounds with a hit are over-represented: about 3.8% of the library has one in this group of screens.
HT1080 IDH1KD tx – toxicity to HT-1080 IDH1 knockdown cells (counter line). 360,000 tested, 2% active. Potency, µM (highest dose often 46.1 µM), actives largely listed as cytotoxic. HT-1080 IDH1 knockdown viability, ATP luminescence, 48 h
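Viability of IDH1-knockdown HT-1080 fibrosarcoma cells was assessed by CellTiter-Glo after 48 h at 37 °C with titrated compound; concentration-effect curves were classified by fit quality and response size.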
HT1080-NT tox – kills 2HG-producing HT-1080-NT fibrosarcoma cells; HT-1080-NT fibrosarcoma viability, CellTiter-Glo ATP luminescence, 48 h; Potency, µM (titrated, usually from 46.1 µM), actives largely listed as cytotoxic; 360,000 tested, 1.6% active; AID 686970;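 note: NT is the 2HG producing partner of a matched IDH1 knockdown line; nearly all actives have a fitted effect of over 55% in size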
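Compounds were tested in concentration-response format on HT-1080-NT cells for 48 hours at 37 degrees C. Cell viability came from CellTiter-Glo luminescence; curves were classified by r2, response magnitude and activity.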
TGFb inhibitor – blocks TGF-b signaling. Potency, µM (doses to about 46.1 µM), hits mostly inhibitors. 410,000 tested, 1.2% active. HepG2 CAGA-GFP TGF-b/SMAD3 reporter, GFP fluorescence, 18 h; TGF-beta stimulated, 500 pg/mL final; note: nearly all actives have a fitted effect of over 65% in size
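HEPG2 CAGA-GFP cells (1000/well, DMEM with 1% FBS) were pre-incubated 2 h at 37 degrees C, given compound by pin tool, then stimulated with TGF-beta at 500 pg/mL final for 18 h before per-cell GFP fluorescence imaging.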
ATXN2 expr inh – ATXN2 expression inhibition; HEK-293 ATXN2-luciferase reporter, luminescence, 24 h; Potency, µM (doses to about 57 µM), actives largely listed as inhibitors; 360,000 tested, 0.72% active; note: nearly all actives have a fitted effect of over 55% in size
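ATXN2-luciferase reporter cells (luciferase flanked by upstream and downstream ATXN2 gene portions) were treated 24 h at 37 °C with compounds at up to 57 uM. SteadyGlo luminescence gave expression; GF-AFC fluorescence gave viability.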
S2 tox – cell viability loss in ATXN counter-screen | Potency, µM (series often up to 56.7 µM), actives largely listed as cytotoxic | 400,000 tested, 0.49% active | AID 651635 | S2 cells (HEK-293 line with an ATXN2-luciferase reporter) viability, CellTiter-Fluor protease fluorescence, 24 h; note: nearly all actives have a fitted effect of over 40% in size
HepG2 viability – HepG2 cytotoxicity, counter-screen for TGF-b inhibitors; HepG2 CAGA-GFP viability, ATP luminescence, 18 h; Potency, µM (doses to about 46.1 µM), usual class: cytotoxic; 410,000 tested, 0.76% active; AID 588856
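HepG2 CAGA-GFP cells (1000/well, DMEM with 1% FBS) received compound, then TGF-beta at 500 pg/mL final, and were incubated 18 hours at 37 degrees C. Viability was read by CellTiter-Glo luminescence. Media-only wells were set as complete cell-killing and DMSO as no toxicity.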
Large screens that a line does not name were inactive; ! = not confirmed by another sample. Calls come from the whole dose curve; as a rule, active = well fitted curve in the direction sought with a large enough effect; inconclusive = small, poorly fitted or top-dose-only effect, or another doubt; inactive = no such curve, though single readings can be large; an effect the other way counts as inactive or inconclusive.

COC(=O)C1=C(C)NC(COC(N)=O)=C(C(=O)OC(C)C)C1c1cccc(Cl)c1Cl (stereo not drawn)	S2 tox inconclusive (no result: HT1080 IDH1KD tx, HT1080-NT tox, TGFb inhibitor, HepG2 viability)
CCn1c(=N)n(CC(=O)C(C)(C)C)c2ccccc21	HT1080 IDH1KD tx 7.9µM, HT1080-NT tox 7.1µM, TGFb inhibitor inconclusive
Cc1onc(-c2ccccc2)c1C(=O)NNC(=S)NC(=O)c1ccc(Cl)cc1Cl	HT1080 IDH1KD tx inconclusive, TGFb inhibitor inconclusive, HepG2 viability 13µM
O=C1c2ccccc2C(=O)c2c(O)c(O)cc(O)c21	HT1080 IDH1KD tx inconclusive, HT1080-NT tox 9.2µM, S2 tox inconclusive
Cc1ccc(S[C@@H](CCN2CC[C@H](NC(=O)OCc3ccccc3)CCC2=O)c2ccccc2)cc1	TGFb inhibitor 10µM, S2 tox inconclusive
C(=C\c1nc2ccccc2[nH]1)/c1ccccc1	HT1080 IDH1KD tx 18µM, HT1080-NT tox 18µM, ATXN2 expr inh inconclusive, HepG2 viability 10µM
CCS(=O)(=O)c1ccc(N=Nc2ccc(O)c3ncccc23)c(OC)c1	HT1080 IDH1KD tx 5.17µM, HT1080-NT tox 1.46µM, TGFb inhibitor inconclusive, ATXN2 expr inh inconclusive (no result: S2 tox)
Nc1cc(=O)[nH]c(=S)[nH]1	none (no result: HT1080 IDH1KD tx, HT1080-NT tox, ATXN2 expr inh, S2 tox)
N#CC1=C(N)NC(SCC(=O)c2ccccc2)=C(C#N)C12CCCC2	none
CN(C)C(CNC(C(=O)Nc1ccc([N+](=O)[O-])cc1Br)c1ccccc1)c1ccccc1 (stereo not drawn)	HT1080 IDH1KD tx 23µM, HT1080-NT tox 23µM
COc1ccc(OCC(=O)N/N=C(\C)CC(=O)Nc2cccc([N+](=O)[O-])c2)cc1	none (no result: ATXN2 expr inh)
CCOc1ccc(-c2nonc2NC(=O)c2oc3cc(Br)ccc3c2C)cc1	TGFb inhibitor 7.1µM, S2 tox inconclusive (no result: HT1080 IDH1KD tx, HT1080-NT tox)
CCOC(=O)N1CCC(=C2c3ccc(Cl)cc3CCc3cccnc32)CC1	HT1080 IDH1KD tx inconclusive, HT1080-NT tox inconclusive, ATXN2 expr inh 14µM!, S2 tox inconclusive
O=C(NC1CCCc2ccccc21)c1n[nH]c(=O)c2ccccc12 (stereo not drawn)	HT1080 IDH1KD tx 9.2µM, HT1080-NT tox inconclusive
CCn1nc([N+](=O)[O-])c(C(C#N)c2nc3ccccc3n2C)c(Cl)c1=O (stereo not drawn)	HT1080 IDH1KD tx inconclusive, HT1080-NT tox inconclusive
COc1ccccc1N=Nc1ccc(O)c2ncccc12	HT1080 IDH1KD tx inconclusive, HT1080-NT tox inconclusive, TGFb inhibitor inconclusive, S2 tox 15.8µM (no result: ATXN2 expr inh)
Clc1cccc(Cc2c(-c3cccc(Cl)c3)nc3ccc(Br)cn23)c1	HT1080 IDH1KD tx inconclusive, TGFb inhibitor 14µM, S2 tox inconclusive
CC(=O)ON=C1C=CC(=C(C#N)c2ccccc2)C=C1	HT1080 IDH1KD tx 5.8µM, HT1080-NT tox 7.3µM, TGFb inhibitor inconclusive, ATXN2 expr inh 14µM, S2 tox 14µM
Cc1ccc2nc(NC(=O)c3ccc(S(=O)(=O)N4CCCc5ccccc54)cc3)sc2c1	HT1080 IDH1KD tx 16µM, HT1080-NT tox 18µM
CCCCNC(=O)CSc1nnc(C)c2c(C)n(-c3ccccc3)nc12	TGFb inhibitor inconclusive, ATXN2 expr inh inconclusive (no result: HT1080 IDH1KD tx, HT1080-NT tox)
Cc1sc2ccccc2[n+]1CCC(C)S(=O)(=O)[O-] (stereo not drawn)	none
O=C(Cc1cccs1)Nc1cccc(C(=O)Nc2ccco2)c1	HT1080 IDH1KD tx 11.2µM, HT1080-NT tox inconclusive, S2 tox inconclusive
O=C1C(C=Nc2ccccc2O)=C(O)c2ccccc21	HT1080 IDH1KD tx 6.3µM, HT1080-NT tox 6.3µM
Nc1nc(SCC(=O)O)c2[nH]cnc2n1	none (no result: HT1080 IDH1KD tx, HT1080-NT tox, ATXN2 expr inh, S2 tox)
O=S(=O)(c1ccc(Cl)cc1)c1nc(-c2ccco2)oc1SCc1ccc(F)cc1	S2 tox inconclusive (no result: HT1080 IDH1KD tx, HT1080-NT tox)
Cc1nc2ccccc2nc1-c1csc(-c2ccccc2)n1	TGFb inhibitor inconclusive (no result: HT1080 IDH1KD tx, HT1080-NT tox, ATXN2 expr inh, S2 tox)
COc1cccc(CCN2CCC(CNS(=O)(=O)c3cc(-c4cc(C)no4)ccc3C)CC2)c1	HT1080 IDH1KD tx inconclusive, HT1080-NT tox inconclusive, TGFb inhibitor 16µM, S2 tox inconclusive (no result: ATXN2 expr inh)
O=C(O)c1cccc(Cn2c(Cl)c(/C=N/Nc3ccccc3)sc2=O)c1	HT1080 IDH1KD tx 5.8µM, HT1080-NT tox inconclusive
O=C(Cc1cccc2ccccc12)N/N=C/c1ccc(O)c([N+](=O)[O-])c1	none
COc1ccc(Cl)cc1C(=O)Nc1ccccc1N1CCN(C(=O)C(C)C)CC1	ATXN2 expr inh 22.4µM, S2 tox inconclusive
